# Source: the supplement of paper PMC3334620
# The full ranking holds about 33,000 sequences; the median of “E-score (-0.5 to 0.5)” is about -8e-05, and the highest 2% start at about 0.23. What follows is part of a selection rich in the highest values, with near analogues and random picks from the rest.
# Target: T1, Nrg2 (UniProt P38082)
# T1 sequence: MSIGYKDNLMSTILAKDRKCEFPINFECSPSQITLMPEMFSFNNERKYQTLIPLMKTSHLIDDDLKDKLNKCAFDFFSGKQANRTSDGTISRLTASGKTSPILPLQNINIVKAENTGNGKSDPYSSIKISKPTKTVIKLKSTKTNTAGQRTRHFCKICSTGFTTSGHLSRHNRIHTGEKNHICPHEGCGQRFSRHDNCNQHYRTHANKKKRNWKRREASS
# Test: PBM E-score (8-mer binding enrichment) (E-score (-0.5 to 0.5)); higher = stronger / more preferred TF binding
# Conditions: protein concentration: 100 nM; construct: GST-full length
# Summary of the method: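 Universal all-10-mer Agilent arrays, fresh or stripped once, were converted to double-stranded form by primer extension. GST-tagged yeast transcription factors from PURExpress in vitro transcription/translation, full-length or DNA-binding domain only, were applied at about 100-200 nM and detected with fluorescent anti-GST. After masliner normalisation, the Universal PBM Analysis Suite scored each ungapped eight-base word together with its reverse complement by E-score.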
row,Sequence,PBM E-score
1,ACCTGCAG,-0.0488
2,CTTCATAC,0.112
3,AGGGTACT,0.255
4,CATTTGAA,0.0105
5,ATACTCGA,0.0646
6,CCAACGGG,0.0593
7,CATTTCCC,0.201
8,TTACTAAA,0.123
9,GTCCCAGA,-0.19
10,CCGTTCAG,0.00062
11,GAGCAAGA,-0.00443
12,CGCGAAAG,0.122
13,GCTACCCA,-0.152
14,AGGACCCG,0.0935
15,CAGAGACG,0.0459
16,AAGACTCA,-0.249
17,AGCCTGTG,-0.118
18,CCGCGCGG,0.368
19,GACAGCCC,-0.099
20,ATACCGAC,-0.243
21,CTTGTTAA,0.0818
22,ATTTCCAG,0.0415
23,AAATTGGG,0.0734
24,ATTAGTGG,0.15
25,AGCAAACA,0.0834

row,Sequence,PBM E-score
1,AGGGACAA,0.228
2,TATTAGAA,0.249
3,GGTGGGAA,-0.0571
4,ACGGCGCG,0.214
5,CAATCGAA,0.258
6,CGCGCGCG,0.302
7,CACGGCGA,0.0616
8,ATTCAGGC,0.106
9,AACGACTC,-0.253
10,CACGCGGA,0.234
11,AAGGGCCT,0.0464
12,ATAATACA,0.282
13,CGTATTTA,0.248
14,CATCGCGC,0.0459
15,CGAGTTAC,0.215
16,CAAAAAAA,0.245
17,CAAATATC,0.256
18,CCAGACAG,-0.00394
19,GCAGGGGA,-0.192
20,CAAATGCA,-0.0764
21,AGAAACAC,0.0617
22,CAGAGCTG,-0.0821
23,ATTATGCG,0.266
24,GCGACCAC,-0.0633
25,ATCTGCGC,0.0656

row,Sequence,PBM E-score
1,CTGCGCGC,0.306
2,AACATATT,0.0545
3,ATTCATAC,0.238
4,AACTCGGC,0.245
5,AACCCGGG,0.255
6,AACCTGGC,-0.18
7,CTTTACTC,0.144
8,ACAACGCG,0.12
9,AATCCCCT,0.0153
10,ACTAGTGG,0.123
11,CTGGGTCC,-0.288
12,CGCGGATA,0.246
13,GACAAGGA,0.0442
14,AAAAGCGG,-0.12
15,AGTGCAAG,0.156
16,ACGGTTAG,-0.312
17,GTCACGTA,-0.249
18,AAAAACTT,-0.148
19,CGTTCCGC,-0.00432
20,AACGGATA,0.258
21,CCACCACG,0.00854
22,ACAGAATA,0.148
23,TGAATTAA,0.273
24,AGATTATA,0.0559
25,GGACCCCC,-0.144

row,Sequence,PBM E-score
1,GTAACCCA,0.229
2,ATGCTTTA,-0.178
3,CAAAGCAC,-0.0605
4,ACAAGGAC,-0.0546
5,TATTGCAA,0.253
6,ATACAATC,-0.0431
7,GCCCAAGC,0.106
8,GCAGCTGA,0.0488
9,ACAGCTCC,-0.0601
10,AACGCGCT,0.123
11,AGAATCAG,0.272
12,GAGTTTCA,0.00699
13,CCTACGCA,-0.133
14,AATGAAGG,0.0439
15,TGAATCAA,0.232
16,AAGACCGA,-0.018
17,CGTTGACA,0.00462
18,CGAGGGCC,-0.0174
19,TCACTAAA,0.099
20,TATATGGA,0.0065
21,GGCGACAA,-0.0104
22,AATCGATT,0.247
23,ACTGTTTA,-0.0842
24,GTATGCAA,0.0781
25,AGAAAGTC,0.037

row,Sequence,PBM E-score
1,GCCACGGA,-0.0858
2,AACCCTGT,0.244
3,ATTAATCA,0.171
4,GGCTGTTA,-0.00387
5,CGCATATC,0.293
6,GATAAAAA,-0.00426
7,GGTGCCTA,-0.0877
8,AATAGTTA,0.0707
9,ACAACGGT,-0.0246
10,AGATGGTA,0.0502
11,CGTCACAG,0.282
12,GATCCGAA,0.243
13,ATGAGCTA,0.069
14,AGTCCCAC,-0.079
15,AGACGCTA,-0.138
16,GTACTAAA,0.121
17,AATTCAGA,0.0972
18,GGCAACTA,0.194
19,ATTTGTTC,0.272
20,AACCGCGT,0.0966
21,AGCACGGG,-0.00766
22,GTCAGCAC,-0.0154
23,ACAGGCTC,-0.159
24,GCCCTGCA,0.044
25,AACAATCC,0.241

row,Sequence,PBM E-score
1,AGTAAGAG,-0.0249
2,CGGTGATA,-0.0567
3,AATGGCCA,-0.0344
4,GCTGAAAA,0.114
5,ACGCGACC,-0.0575
6,ATACGCAA,0.232
7,AGGGGTAC,0.142
8,TCATTGAA,-0.122
9,AGCAAGGC,-0.0107
10,TCGAACGA,0.0281
11,CTCGGAGA,0.0113
12,GACTGTTA,-0.0515
13,CCTTGCTC,0.0643
14,ATGAGAGC,0.00785
15,TATATACA,0.207
16,CACCGGGG,-0.413
17,CTTGATAA,0.147
18,AGAAACTG,0.0813
19,ACAGACAC,-0.0421
20,CGCAAGAA,0.299
21,AGCATCGC,-0.0887
22,ACACTCTC,0.104
23,TAGACCAA,0.121
24,ACTAAGGG,0.0502
25,AACCGCAA,0.185

row,Sequence,PBM E-score
1,AATAAAGG,-0.0433
2,GTTATTCA,0.105
3,AGAATGGC,0.0093
4,AAACAAAA,0.0254
5,AGCCTGTA,-0.126
6,CTGTATTA,0.147
7,ATCCCTGC,0.157
8,AACATAAC,0.134
9,TATAAATA,0.255
10,TAAAACTA,0.0863
11,AGTTTCAC,0.0923
12,GTATATAC,0.0119
13,CTAAATAC,0.0507
14,ATAAAAGG,-0.128
15,AATATTCC,0.233
16,AATGGAAC,0.108
17,CGACGGTA,0.0706
18,ACCCTGCC,0.0806
19,GATAGAGA,-0.0171
20,TCTCGCAA,-0.0499
21,CTGGCGCA,-0.117
22,ACAGGGTA,0.349
23,CTTTGGGA,-0.076
24,CAGATATG,0.159
